# Where “and” joins values, the source holds several entries; their conditions need not be identical. Equal values may be shown once. Hit rate of the full screen: of about 360,000 compounds, about 800 (0.22%) were called active. The list comes from a sample in which actives are over-represented; it also holds similar structures and randomly drawn compounds. Values without a mark were called inactive.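 Rule for the calls: active = activation of at least 8% versus controls, or a plate z-score of at least 8; inactive = the rest.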
# Assay: compounds raising alpha-dystroglycan glycosylation – uHTS, Pro5-aDG cells, AlphaScreen, primary screen (AID 624168);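 note: Pro5 are CHO cells carrying HIG-tagged alpha-DG that lacks glycosylation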
# Details: alpha-DG glycosylation AlphaScreen (IIH6), at 10 µM, stronger effect = higher value, 0% Pro5, 100% B10-LARGE cell signal
row,Compound,activation
1,O=C(Nc1ccccc1F)c1cc(S(=O)(=O)N2CCCCC2)cs1,0%
2,O=C(N1CCCCC1)N1CCN(C(=O)N2CCCCC2)CC1,-0.2%
3,Cc1ccc(-c2ccc(CN3C(C(C)C)C(=O)N(Cc4cn(CCC5OCCCO5)nn4)CCS3(=O)=O)cc2)cc1 (stereo unspecified),0.4%
4,Nc1scc[n+]1Cc1cccc2cccnc12,1.9% (active)
5,CNC1(c2nnnn2-c2c(C)cccc2C)CCOC(C)(C)C1 (stereo unspecified),0.1%
6,CCn1c(SCc2cccc(C(=O)O)c2)nnc1-c1ccc(Cl)cc1,0%
7,CCn1cc(CN2CCC(C(=O)Nc3cccc(-c4cccc(Cl)c4)c3)CC2)cn1,3.4%
8,Cc1ccc(C)c(C(=O)N2CCC(n3nccc3NC(=O)C3CC3)CC2)c1,0.3%
9,CNC(=O)COc1ccc(S(=O)(=O)Nc2ccccc2)cc1,0.1%
10,COc1ccc(NC(=O)COc2ccc(C(=O)c3ccc(F)cc3)cc2)cc1S(N)(=O)=O,0%
11,COCc1c(C(=O)OCC(=O)Nc2ccc(OC(F)F)cc2)oc2ccccc12,0.1%
12,CC(C)c1cccc(C(C)C)c1Nc1cn[nH]c1,0.6%
13,CN(C)CCCNC(=O)/C=C/c1ccc(OCc2c(F)cccc2Cl)cc1,13.4% (active)
14,O=C(Nc1cccc(-c2cccc(Cl)c2)c1)C1CCN(C2CCC2)CC1,1.9%
15,Fc1cccc(Cl)c1COc1ccc(-c2nnco2)cc1,-0.1%
16,COc1cc(OC)cc(C(=O)NC(=S)N2CCN(c3ccc(C(F)(F)F)cc3[N+](=O)[O-])CC2)c1,0.3%
17,COc1ccc(-c2oc(/N=C/N3CCCC3)c(C#N)c2-c2ccc(OC)cc2)cc1,0.1%
18,CCOC(=O)C1(CCOC)CCN(Cc2cc3ccccc3s2)CC1,2% (active)
19,COCCn1c(SCC(=O)c2[nH]c(C)c(C(C)=O)c2C)nc2ccccc2c1=O,0%
20,O=C(NCc1cccs1)C(=O)NCC1OCCCN1S(=O)(=O)c1ccc(F)cc1 (stereo unspecified),0%
21,Cc1c(CCOC(=O)CC23CC4CC(CC(C)(C4)C2)C3)sc[n+]1Cc1ccc([N+](=O)[O-])cc1,0.1% and -0.2%

row,Compound,activation
1,CCOC(=O)c1ccc(NC(=O)Cn2cnc3cc(C)c(C)cc32)cc1,3.2% (active)
2,CCCCN(CC)C(=O)C1CCCN(S(=O)(=O)c2cccc3nsnc23)C1 (stereo unspecified),-0.1%
3,Cc1ccsc1/C=N/NC(=O)Cc1cc(=O)[nH][nH]1,-0.1%
4,CC(NC(=O)c1cccc(S(=O)(=O)N2CCc3ccccc3C2)c1)c1ccco1 (stereo unspecified),0.1%
5,CN(Cc1ccccc1)CC(O)COc1ccc(CNCc2cc3ccccc3s2)cc1 (stereo unspecified),4.3% (active)
6,CC(C)C(=O)NCC(c1cccs1)S(=O)(=O)c1ccc(F)cc1 (stereo unspecified),6.9% (active)
7,O=C(Cc1ccc(S(=O)(=O)N2CCOCC2)s1)N1CCN(c2ccc(C(F)(F)F)cc2[N+](=O)[O-])CC1,0.7%
8,O=S(=O)(Nc1ccc(O)c2ccccc12)c1ccc(OC(F)(F)F)cc1,2.6% (active)
9,Cc1nc(N)nc(Cl)c1CCC1OCCO1,0.5%
10,CCc1cccc(C)c1NC(=O)COC(=O)CC1CCCC1,0.2%
11,CCCS(=O)(=O)N1CCC(CCOc2ccccc2)(C(=O)OCC)CC1,-0.1%
12,O=C(c1ccc(N2CCCC2=O)cc1)N1CCN(c2ccc(C(F)(F)F)cc2[N+](=O)[O-])CC1,7% (active)
13,CC(C)N(C(=O)CSc1nc(COc2ccccc2)nc2ccccc12)C(C)C,0.2%
14,C[N+]1(CC(O)COc2ccccc2)CCN(C(=O)c2ccc([N+](=O)[O-])cc2)CC1 (stereo unspecified),-0.2%
15,O=C(NCc1ccc(F)cc1)C1CCN(C(=O)Nc2ccc(F)cc2)CC1,-0.1%
16,CC(NC(=O)COC(=O)Cn1cc(C(F)(F)F)ccc1=O)c1ccccc1 (stereo unspecified),-0.1%
17,C[C@H](CO)N1C[C@H](C)[C@H](CN(C)C(=O)Nc2ccc(C(F)(F)F)cc2)Oc2c(NC(=O)c3ccncc3)cccc2C1=O,-0.2%
18,CC1CCCN(S(=O)(=O)c2ccc(N(C(=O)c3cnccn3)C(C(=O)NC3CCCCC3)c3cccs3)cc2)C1 (stereo unspecified),-0.1%
19,CCCN(CCC)C(=O)C1c2ccccc2Oc2ccccc21,0.2%
20,CCCCN(CC)CCCNC(=O)c1ccc(CSc2nc3ccncc3[nH]2)cc1,-0.1%
21,O=C(NCC(=O)N(Cc1cccs1)C(C(=O)NC1CCCCC1)c1ccco1)c1cccs1 (stereo unspecified),0.5%

row,Compound,activation
1,CC(=O)Oc1cccc(N2C(=O)C3CC=C(Cl)CC3C2=O)c1 (stereo unspecified),2.9% (active)
2,Cc1nnc(NC(=O)CCC(=O)N2CCC(C)CC2)s1,-0.2%
3,O=C(NCC1CCCCC1)NCC1CCCCC1,-0.2%
4,CCOc1ccc(NC(=O)c2ccc(NC(=O)C3CCCO3)cc2)cc1 (stereo unspecified),0.1%
5,CN(O)C(=S)c1ccccc1,-0.2%
6,CS(=O)(=O)N(CC(=O)N1CCCCCC1)c1cccc(Cl)c1Cl,-0.1%
7,CC(OC(=O)C1CC(=O)N(Cc2ccccc2)C1)C(=O)Nc1ccccc1[N+](=O)[O-] (stereo unspecified),0.2%
8,COc1ccc(CCNC(=O)c2ccc(CS(=O)(=O)c3ccc(Br)cc3)o2)cc1OC,-0.2%
9,O=C(Cn1nnc(N2CCCCC2)n1)c1ccc(Cl)c(Cl)c1,-0.1%
10,CCOc1ccc(C(=O)Nc2cccc(SC)c2)cc1,0.3%
11,O=C(CCSCCc1ccccn1)Nc1nccs1,-0.1%
12,CCOC(=O)c1ccc(NC(=O)CS(=O)(=O)c2cn(CC)c3ccccc23)cc1,-0.1%
13,O=C(Nc1nnc(-c2ccccc2)o1)c1cccc(S(=O)(=O)N2CCOCC2)c1,0.3%
14,CC(=O)Oc1cccc(N2C(=O)CC(Nc3ccc(N4CCOCC4)cc3)C2=O)c1 (stereo unspecified),0.6%
15,O=C(Oc1ccccc1C(=S)N1CCCCC1)c1cc([N+](=O)[O-])cc([N+](=O)[O-])c1,-0.2%
16,O=C(Cn1ncc2c3ccccc3n(Cc3ccccc3)c2c1=O)NCc1ccccn1,-0.4%
17,O=C(O)c1ccccc1-c1cccc2nncn12,0.1%
18,CN1CCN(S(=O)(=O)c2cccc(C(=O)Nc3sccc3C#N)c2)CC1,8.2% (active)
19,CC(C)C(c1nnnn1C(C)(C)C)N1CCN(Cc2cccnc2)CC1 (stereo unspecified),-0.3%

# From PubChem BioAssay AID624168 (Sanford-Burnham Center for Chemical Genomics, 2012)
